Experimental data as given in the supplement of paper PMC6897291.

What was measured:
[1] = system: U-2932; assay: growth inhibition by drug alone (1 - RLU/untreated control) (fraction); higher = stronger inhibition; details: 177Lu-lilotomab satetraxetan 0 ug/ml
How it was run: (§1)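 RIVA or U-2932 cells were left untreated or pretreated for 18 h with a radiolabelled anti-CD37 antibody conjugate (~600 MBq/mg) at 0.5 µg/ml for RIVA or 1 µg/ml for U-2932. The cells were then washed and seeded at 3,000 cells/well on plates pre-printed with the Selleck Cambridge Cancer Compound library, dosed at 10/100 nM for RIVA and 10/1,000 nM for U-2932. From day 3, RealTime-Glo luminescence was read daily after 1 h at 37°C. Growth inhibition was taken as one minus RLU over the mean of the untreated no-drug wells, of which there were 48 per plate.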

[2] = system: RIVA; assay: as above; details: 177Lu-lilotomab satetraxetan 0 ug/ml
How it was run: as §1

[3] = system: U-2932; assay: growth inhibition by drug plus 177Lu-lilotomab satetraxetan (1 - RLU/untreated control) (fraction); higher = stronger inhibition; details: 177Lu-lilotomab satetraxetan 1 ug/ml
How it was run: as §1

[4] = system: RIVA; assay: as above; details: 177Lu-lilotomab satetraxetan 0.5 ug/ml
How it was run: as §1

Row | SMILES | growth inhibition by drug alone ([1]; 10 nM, time (day): 3) | growth inhibition by drug alone ([1]; 10 nM, time (day): 4) | growth inhibition by drug alone ([1]; 10 nM, time (day): 5) | growth inhibition by drug alone ([1]; 10 nM, time (day): 6) | growth inhibition by drug alone ([1]; 1000 nM, time (day): 3) | growth inhibition by drug alone ([1]; 1000 nM, time (day): 4) | growth inhibition by drug alone ([1]; 1000 nM, time (day): 5) | growth inhibition by drug alone ([1]; 1000 nM, time (day): 6) | growth inhibition by drug alone ([2]; 10 nM, time (day): 3) | growth inhibition by drug alone ([2]; 10 nM, time (day): 4) | growth inhibition by drug alone ([2]; 10 nM, time (day): 5) | growth inhibition by drug alone ([2]; 10 nM, time (day): 6) | growth inhibition by drug alone ([2]; 100 nM, time (day): 3) | growth inhibition by drug alone ([2]; 100 nM, time (day): 4) | growth inhibition by drug alone ([2]; 100 nM, time (day): 5) | growth inhibition by drug alone ([2]; 100 nM, time (day): 6) | growth inhibition by drug plus 177Lu-lilotomab satetraxetan ([3]; 10 nM, time (day): 3) | growth inhibition by drug plus 177Lu-lilotomab satetraxetan ([3]; 10 nM, time (day): 4) | growth inhibition by drug plus 177Lu-lilotomab satetraxetan ([3]; 10 nM, time (day): 5) | growth inhibition by drug plus 177Lu-lilotomab satetraxetan ([3]; 10 nM, time (day): 6) | growth inhibition by drug plus 177Lu-lilotomab satetraxetan ([3]; 1000 nM, time (day): 3) | growth inhibition by drug plus 177Lu-lilotomab satetraxetan ([3]; 1000 nM, time (day): 4) | growth inhibition by drug plus 177Lu-lilotomab satetraxetan ([3]; 1000 nM, time (day): 5) | growth inhibition by drug plus 177Lu-lilotomab satetraxetan ([3]; 1000 nM, time (day): 6) | growth inhibition by drug plus 177Lu-lilotomab satetraxetan ([4]; 10 nM, time (day): 3) | growth inhibition by drug plus 177Lu-lilotomab satetraxetan ([4]; 10 nM, time (day): 4) | growth inhibition by drug plus 177Lu-lilotomab satetraxetan ([4]; 10 nM, time (day): 5) | growth inhibition by drug plus 177Lu-lilotomab satetraxetan ([4]; 10 nM, time (day): 6) | growth inhibition by drug plus 177Lu-lilotomab satetraxetan ([4]; 100 nM, time (day): 3) | growth inhibition by drug plus 177Lu-lilotomab satetraxetan ([4]; 100 nM, time (day): 4) | growth inhibition by drug plus 177Lu-lilotomab satetraxetan ([4]; 100 nM, time (day): 5) | growth inhibition by drug plus 177Lu-lilotomab satetraxetan ([4]; 100 nM, time (day): 6)
1 | CNC(=O)c1ccc(N2C(=S)N(c3ccc(C#N)c(C(F)(F)F)c3)C(=O)C2(C)C)cc1F [MDV3100 (Enzalutamide)] | 0.0921 | 0.0374 | -0.126 | -0.107 | 0.019 | 0.0335 | -0.0413 | -0.0245 | 0.0909 | 0.0471 | 0.0315 | -0.246 | -0.0634 | -0.143 | -0.144 | -0.21 | 0.0217 | 0.0789 | 0.128 | 0.16 | 0.0172 | 0.0892 | 0.116 | 0.182 | 0.559 | 0.587 | 0.59 | 0.602 | 0.519 | 0.555 | 0.553 | 0.556
2 | COc1cc2c(cc1OC)CN(CCc1ccc(NC(=O)c3cccc4c(=O)c5cccc(OC)c5[nH]c34)cc1)CC2 [Elacridar] | -0.00987 | 0.00491 | 0.00725 | 0.0766 | 0.114 | 0.0649 | 0.000978 | -0.0858 | -0.196 | -0.178 | -0.24 | -0.531 | -0.21 | -0.258 | -0.283 | -0.457 | -0.0285 | 0.00551 | 0.0106 | 0.107 | 0.0477 | 0.0502 | 0.0374 | -0.0614 | 0.3 | 0.468 | 0.491 | 0.503 | 0.263 | 0.407 | 0.424 | 0.403
3 | O=C(NC1CCNCC1)c1n[nH]cc1NC(=O)c1c(Cl)cccc1Cl | 0.0998 | 0.0607 | 0.0482 | 0.00372 | 0.953 | 0.964 | 0.972 | 0.975 | 0.0833 | 0.0499 | 0.00549 | -0.171 | -0.131 | -0.1 | -0.185 | -0.425 | 0.0507 | 0.0657 | 0.0758 | 0.0972 | 0.947 | 0.964 | 0.971 | 0.977 | 0.495 | 0.577 | 0.593 | 0.579 | 0.503 | 0.57 | 0.566 | 0.533
4 | CC(C)Oc1cc(Nc2nc(N[C@@H](C)c3ccc(F)cn3)ncc2Cl)n[nH]1 | 0.14 | 0.0983 | -0.0668 | -0.0699 | 0.0367 | 0.0436 | -0.032 | -0.0869 | 0.0887 | 0.104 | 0.0671 | -0.147 | -0.29 | -0.178 | -0.215 | -0.331 | 0.116 | 0.157 | 0.213 | 0.262 | 0.11 | 0.174 | 0.221 | 0.323 | 0.626 | 0.642 | 0.679 | 0.662 | 0.487 | 0.557 | 0.57 | 0.574
5 | Cc1ccc(NC(=O)c2ccc(CN3CC[C@H](N(C)C)C3)c(C(F)(F)F)c2)cc1Nc1nccc(-c2cncnc2)n1 [Bafetinib (INNO-406)] | 0.0934 | 0.0624 | -0.0124 | 0.0553 | 0.0275 | -0.0147 | -0.073 | 0.062 | 0.236 | 0.204 | 0.191 | 0.188 | -0.279 | -0.213 | -0.225 | -0.275 | 0.0136 | 0.0566 | 0.138 | 0.239 | 0.00697 | 0.00776 | 0.0531 | 0.226 | 0.594 | 0.623 | 0.652 | 0.658 | 0.392 | 0.503 | 0.513 | 0.535
6 | C[C@]12CC[C@@H]3c4ccc(O)cc4CC[C@H]3[C@@H]1CC[C@@H]2O [Estradiol] | 0.0973 | 0.0727 | -0.00691 | -0.0255 | 0.0487 | 0.0434 | -0.00409 | -0.0239 | 0.262 | 0.163 | 0.098 | -0.022 | 0.0522 | 0.0345 | -0.0106 | -0.0996 | 0.0604 | 0.113 | 0.146 | 0.26 | 0.0789 | 0.106 | 0.106 | 0.215 | 0.509 | 0.574 | 0.594 | 0.601 | 0.584 | 0.611 | 0.607 | 0.585
7 | C[C@]12CC[C@@H]3c4ccc(O)cc4CC[C@H]3[C@@H]1CCC2=O [Estrone] | 0.0961 | 0.0749 | 0.0943 | -0.00298 | 0.0954 | 0.046 | 0.0242 | -0.126 | -0.099 | -0.0604 | -0.112 | -0.295 | -0.445 | -0.269 | -0.323 | -0.542 | 0.0282 | 0.0899 | 0.127 | 0.0988 | 0.0277 | 0.0438 | 0.0954 | 0.209 | 0.474 | 0.569 | 0.585 | 0.601 | 0.271 | 0.43 | 0.447 | 0.475
